# Source: ChEMBL document CHEMBL1961873, “Compounds: GSK PKIS; Assays: Nanosyn kinase panel” (2012)
# What was measured:
# [1] = target: Calcium/calmodulin-dependent protein kinase type II subunit alpha (Homo sapiens) (UniProt Q9UQM7); details: at 1 µM;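 note: reported value is a mean percent inhibition of CAMK2A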
# [2] = target: Calcium/calmodulin-dependent protein kinase type II subunit delta (Homo sapiens) (UniProt Q13557); details: at 0.1 µM
# [3] = target: Calcium/calmodulin-dependent protein kinase type II subunit delta (Homo sapiens) (UniProt Q13557); details: at 1 µM
# [4] = target: T1, Calcium/calmodulin-dependent protein kinase type IV (Homo sapiens) (UniProt Q16566); details: at 0.1 µM
# T1 sequence (whole entry): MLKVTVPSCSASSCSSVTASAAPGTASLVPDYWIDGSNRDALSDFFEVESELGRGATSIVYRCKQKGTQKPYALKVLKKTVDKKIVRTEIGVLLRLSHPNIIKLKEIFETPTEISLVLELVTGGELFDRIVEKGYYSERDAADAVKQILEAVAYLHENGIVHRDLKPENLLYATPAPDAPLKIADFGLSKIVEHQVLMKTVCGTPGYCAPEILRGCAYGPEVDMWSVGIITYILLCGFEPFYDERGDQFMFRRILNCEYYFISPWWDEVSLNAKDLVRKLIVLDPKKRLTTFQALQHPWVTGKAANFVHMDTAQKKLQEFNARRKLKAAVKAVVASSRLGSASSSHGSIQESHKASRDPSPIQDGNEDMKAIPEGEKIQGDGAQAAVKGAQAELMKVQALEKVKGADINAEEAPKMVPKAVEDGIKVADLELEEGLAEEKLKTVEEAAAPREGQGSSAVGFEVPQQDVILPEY
# [5] = target: T1, Calcium/calmodulin-dependent protein kinase type IV (Homo sapiens); details: at 1 µM
# [6] = target: T2, Serine/threonine-protein kinase Chk1 (Homo sapiens) (UniProt O14757); details: at 0.1 µM
# T2 sequence (whole entry): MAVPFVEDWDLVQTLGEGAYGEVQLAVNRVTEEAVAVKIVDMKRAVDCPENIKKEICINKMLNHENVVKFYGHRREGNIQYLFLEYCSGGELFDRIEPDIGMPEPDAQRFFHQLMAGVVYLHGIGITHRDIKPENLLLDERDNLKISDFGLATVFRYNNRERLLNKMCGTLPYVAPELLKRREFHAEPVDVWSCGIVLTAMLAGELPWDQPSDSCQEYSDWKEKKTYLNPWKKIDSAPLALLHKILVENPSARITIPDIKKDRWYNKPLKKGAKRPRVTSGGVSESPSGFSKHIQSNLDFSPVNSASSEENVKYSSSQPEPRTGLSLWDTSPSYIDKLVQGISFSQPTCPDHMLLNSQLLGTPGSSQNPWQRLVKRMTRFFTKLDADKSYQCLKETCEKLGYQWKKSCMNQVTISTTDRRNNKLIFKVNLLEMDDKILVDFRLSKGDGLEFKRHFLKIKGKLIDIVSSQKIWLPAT
# [7] = target: T2, Serine/threonine-protein kinase Chk1 (Homo sapiens); details: at 1 µM
# [8] = target: Serine/threonine-protein kinase Chk2 (Homo sapiens) (UniProt O96017); details: at 0.1 µM
# [9] = target: Serine/threonine-protein kinase Chk2 (Homo sapiens) (UniProt O96017); details: at 1 µM
# [10] = target: Death-associated protein kinase 1 (Homo sapiens) (UniProt P53355); details: at 0.1 µM
# [11] = target: Death-associated protein kinase 1 (Homo sapiens) (UniProt P53355); details: at 1 µM
# [12] = target: T3, Serine/threonine-protein kinase DCLK2 (Homo sapiens) (UniProt Q8N568); details: at 0.1 µM
# T3 sequence (whole entry): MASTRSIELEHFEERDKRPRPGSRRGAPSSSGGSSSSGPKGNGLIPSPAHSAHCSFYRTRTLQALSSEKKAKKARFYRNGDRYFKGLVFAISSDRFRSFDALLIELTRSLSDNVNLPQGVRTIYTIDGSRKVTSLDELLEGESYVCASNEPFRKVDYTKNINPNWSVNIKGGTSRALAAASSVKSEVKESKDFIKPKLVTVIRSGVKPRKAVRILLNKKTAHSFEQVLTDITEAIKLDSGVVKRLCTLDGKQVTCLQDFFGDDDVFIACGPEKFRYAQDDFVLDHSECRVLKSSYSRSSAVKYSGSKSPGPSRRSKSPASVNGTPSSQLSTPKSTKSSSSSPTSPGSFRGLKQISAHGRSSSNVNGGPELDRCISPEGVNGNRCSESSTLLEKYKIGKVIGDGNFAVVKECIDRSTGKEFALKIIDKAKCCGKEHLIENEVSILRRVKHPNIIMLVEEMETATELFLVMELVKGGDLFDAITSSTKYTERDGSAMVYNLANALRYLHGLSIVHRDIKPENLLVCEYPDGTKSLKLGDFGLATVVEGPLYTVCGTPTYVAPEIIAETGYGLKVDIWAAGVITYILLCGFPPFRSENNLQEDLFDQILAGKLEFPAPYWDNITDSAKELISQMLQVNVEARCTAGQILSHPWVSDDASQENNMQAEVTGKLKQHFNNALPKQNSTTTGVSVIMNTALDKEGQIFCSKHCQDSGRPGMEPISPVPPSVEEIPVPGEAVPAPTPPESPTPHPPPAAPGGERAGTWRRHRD
# [13] = target: T3, Serine/threonine-protein kinase DCLK2 (Homo sapiens); details: at 1 µM
# [14] = target: MAP kinase-activated protein kinase 2 (Homo sapiens) (UniProt P49137); details: at 0.1 µM
# [15] = target: MAP kinase-activated protein kinase 2 (Homo sapiens) (UniProt P49137); details: at 1 µM
# [16] = target: MAP kinase-activated protein kinase 3 (Homo sapiens) (UniProt Q16644); details: at 0.1 µM
# [17] = target: MAP kinase-activated protein kinase 3 (Homo sapiens) (UniProt Q16644); details: at 1 µM
# [18] = target: Serine/threonine-protein kinase MARK1 (Homo sapiens) (UniProt Q9P0L2); details: at 0.1 µM
# [19] = target: Serine/threonine-protein kinase MARK1 (Homo sapiens) (UniProt Q9P0L2); details: at 1 µM
# [20] = target: MAP/microtubule affinity-regulating kinase 3 (Homo sapiens) (UniProt P27448); details: at 0.1 µM;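 note: mean percent inhibition of MARK3 kinase activity, measured within the GSK PKIS screening panel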
# MAP/microtubule affinity-regulating kinase 3 (Homo sapiens), sequence (P27448 whole entry, looked up): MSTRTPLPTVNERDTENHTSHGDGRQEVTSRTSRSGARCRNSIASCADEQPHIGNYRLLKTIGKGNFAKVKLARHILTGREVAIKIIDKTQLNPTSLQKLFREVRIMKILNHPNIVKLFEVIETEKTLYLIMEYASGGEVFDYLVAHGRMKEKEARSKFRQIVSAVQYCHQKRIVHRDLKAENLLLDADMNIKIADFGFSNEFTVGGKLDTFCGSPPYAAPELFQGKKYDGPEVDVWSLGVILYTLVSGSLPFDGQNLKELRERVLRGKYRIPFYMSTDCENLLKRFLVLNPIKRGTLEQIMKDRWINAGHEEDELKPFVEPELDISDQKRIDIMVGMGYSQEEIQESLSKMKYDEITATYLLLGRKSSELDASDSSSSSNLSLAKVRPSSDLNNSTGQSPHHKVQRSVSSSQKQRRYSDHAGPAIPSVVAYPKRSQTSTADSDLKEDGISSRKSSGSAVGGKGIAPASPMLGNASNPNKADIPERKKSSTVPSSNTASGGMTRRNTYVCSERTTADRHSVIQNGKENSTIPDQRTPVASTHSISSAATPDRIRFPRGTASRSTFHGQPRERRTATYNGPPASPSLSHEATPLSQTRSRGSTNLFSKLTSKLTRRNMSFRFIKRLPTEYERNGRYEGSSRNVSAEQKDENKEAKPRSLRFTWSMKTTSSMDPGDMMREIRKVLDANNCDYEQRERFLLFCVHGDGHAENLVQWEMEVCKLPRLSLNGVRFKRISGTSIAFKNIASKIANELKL
# Death-associated protein kinase 1 (Homo sapiens), sequence (P53355 whole entry, looked up): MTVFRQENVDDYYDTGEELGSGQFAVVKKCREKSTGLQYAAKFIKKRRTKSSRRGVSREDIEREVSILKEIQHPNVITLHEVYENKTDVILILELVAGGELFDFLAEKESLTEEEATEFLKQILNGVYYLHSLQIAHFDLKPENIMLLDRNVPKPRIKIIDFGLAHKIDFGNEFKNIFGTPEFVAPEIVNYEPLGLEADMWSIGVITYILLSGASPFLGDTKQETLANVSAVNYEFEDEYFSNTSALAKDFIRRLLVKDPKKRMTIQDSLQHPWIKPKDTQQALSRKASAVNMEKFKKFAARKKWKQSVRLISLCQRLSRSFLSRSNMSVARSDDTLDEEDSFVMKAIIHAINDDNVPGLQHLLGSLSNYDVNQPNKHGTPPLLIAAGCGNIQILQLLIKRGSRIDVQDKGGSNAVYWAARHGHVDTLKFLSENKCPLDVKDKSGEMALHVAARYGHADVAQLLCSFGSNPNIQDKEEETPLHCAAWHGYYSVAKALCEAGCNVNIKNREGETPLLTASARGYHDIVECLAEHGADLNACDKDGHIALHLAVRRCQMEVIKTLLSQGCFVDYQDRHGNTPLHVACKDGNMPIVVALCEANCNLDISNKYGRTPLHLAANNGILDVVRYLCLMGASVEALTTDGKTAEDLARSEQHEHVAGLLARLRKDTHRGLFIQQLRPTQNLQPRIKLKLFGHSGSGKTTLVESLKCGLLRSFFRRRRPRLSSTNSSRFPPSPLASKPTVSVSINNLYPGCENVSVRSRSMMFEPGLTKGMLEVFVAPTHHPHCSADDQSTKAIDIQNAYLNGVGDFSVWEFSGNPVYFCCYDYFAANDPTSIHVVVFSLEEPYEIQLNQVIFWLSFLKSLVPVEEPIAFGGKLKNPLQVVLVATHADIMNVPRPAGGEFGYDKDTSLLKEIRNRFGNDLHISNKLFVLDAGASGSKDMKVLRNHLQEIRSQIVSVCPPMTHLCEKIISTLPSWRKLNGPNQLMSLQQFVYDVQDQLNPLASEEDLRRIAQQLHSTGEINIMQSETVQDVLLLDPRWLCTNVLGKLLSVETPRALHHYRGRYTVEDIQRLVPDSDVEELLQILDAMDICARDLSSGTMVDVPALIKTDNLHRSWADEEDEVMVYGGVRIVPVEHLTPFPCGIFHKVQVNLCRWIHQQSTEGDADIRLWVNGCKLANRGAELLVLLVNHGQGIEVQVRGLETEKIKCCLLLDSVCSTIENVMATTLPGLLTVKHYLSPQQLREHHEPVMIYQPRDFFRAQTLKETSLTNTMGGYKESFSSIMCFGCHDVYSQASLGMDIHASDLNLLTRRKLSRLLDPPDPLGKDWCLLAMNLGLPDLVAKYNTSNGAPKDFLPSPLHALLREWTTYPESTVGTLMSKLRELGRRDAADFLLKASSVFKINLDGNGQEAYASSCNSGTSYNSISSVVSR
# Serine/threonine-protein kinase Chk2 (Homo sapiens), sequence (O96017 whole entry): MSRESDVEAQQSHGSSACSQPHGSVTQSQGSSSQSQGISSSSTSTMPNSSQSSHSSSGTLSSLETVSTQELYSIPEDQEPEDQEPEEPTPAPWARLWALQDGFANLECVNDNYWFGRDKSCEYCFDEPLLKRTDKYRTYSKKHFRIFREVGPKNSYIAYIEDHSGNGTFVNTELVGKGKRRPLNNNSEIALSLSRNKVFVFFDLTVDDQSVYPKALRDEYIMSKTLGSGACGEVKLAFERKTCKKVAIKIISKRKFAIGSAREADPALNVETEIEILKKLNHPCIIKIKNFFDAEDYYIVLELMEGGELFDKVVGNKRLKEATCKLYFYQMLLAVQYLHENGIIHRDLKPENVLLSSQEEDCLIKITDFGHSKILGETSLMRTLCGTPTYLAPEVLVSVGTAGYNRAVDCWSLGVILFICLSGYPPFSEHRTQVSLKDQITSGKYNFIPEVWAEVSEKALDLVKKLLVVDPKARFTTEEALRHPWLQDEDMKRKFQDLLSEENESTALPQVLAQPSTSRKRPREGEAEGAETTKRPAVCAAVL
# Calcium/calmodulin-dependent protein kinase type II subunit delta (Homo sapiens), sequence (Q13557 whole entry): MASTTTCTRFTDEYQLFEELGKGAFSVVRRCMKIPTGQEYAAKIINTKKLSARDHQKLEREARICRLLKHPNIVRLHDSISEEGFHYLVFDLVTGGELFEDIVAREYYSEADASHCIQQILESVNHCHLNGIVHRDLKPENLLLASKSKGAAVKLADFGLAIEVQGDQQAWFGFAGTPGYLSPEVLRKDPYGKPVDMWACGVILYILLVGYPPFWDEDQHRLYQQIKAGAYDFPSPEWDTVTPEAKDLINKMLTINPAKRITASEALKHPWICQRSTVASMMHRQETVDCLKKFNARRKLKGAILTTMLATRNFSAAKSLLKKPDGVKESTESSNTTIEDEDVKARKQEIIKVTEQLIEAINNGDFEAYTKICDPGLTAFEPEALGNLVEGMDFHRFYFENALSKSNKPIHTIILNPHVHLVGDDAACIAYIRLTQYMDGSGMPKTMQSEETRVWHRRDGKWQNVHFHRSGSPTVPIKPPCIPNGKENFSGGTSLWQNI
# Serine/threonine-protein kinase MARK1 (Homo sapiens), sequence (Q9P0L2 whole entry, looked up): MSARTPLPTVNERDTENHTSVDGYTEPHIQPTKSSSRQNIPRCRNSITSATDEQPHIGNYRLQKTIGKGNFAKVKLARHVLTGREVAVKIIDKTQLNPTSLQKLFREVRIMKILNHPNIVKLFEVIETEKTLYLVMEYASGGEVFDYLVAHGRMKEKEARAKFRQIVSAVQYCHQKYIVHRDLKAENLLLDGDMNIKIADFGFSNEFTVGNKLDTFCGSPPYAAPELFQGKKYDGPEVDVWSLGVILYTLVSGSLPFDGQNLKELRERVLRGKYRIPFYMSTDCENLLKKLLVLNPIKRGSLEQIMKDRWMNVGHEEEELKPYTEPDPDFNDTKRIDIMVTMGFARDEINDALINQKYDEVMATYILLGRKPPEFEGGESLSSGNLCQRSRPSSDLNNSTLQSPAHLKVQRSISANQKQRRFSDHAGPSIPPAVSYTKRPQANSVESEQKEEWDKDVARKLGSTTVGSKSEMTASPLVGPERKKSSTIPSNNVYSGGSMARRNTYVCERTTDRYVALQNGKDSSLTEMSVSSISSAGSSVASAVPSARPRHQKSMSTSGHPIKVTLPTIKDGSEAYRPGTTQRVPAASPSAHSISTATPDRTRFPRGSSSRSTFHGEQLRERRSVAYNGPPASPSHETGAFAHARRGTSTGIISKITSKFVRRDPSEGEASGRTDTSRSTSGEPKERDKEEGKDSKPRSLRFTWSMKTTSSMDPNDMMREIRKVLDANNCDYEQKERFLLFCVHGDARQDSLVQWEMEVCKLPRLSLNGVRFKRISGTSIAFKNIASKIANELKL
# MAP kinase-activated protein kinase 3 (Homo sapiens), sequence (Q16644 whole entry, looked up): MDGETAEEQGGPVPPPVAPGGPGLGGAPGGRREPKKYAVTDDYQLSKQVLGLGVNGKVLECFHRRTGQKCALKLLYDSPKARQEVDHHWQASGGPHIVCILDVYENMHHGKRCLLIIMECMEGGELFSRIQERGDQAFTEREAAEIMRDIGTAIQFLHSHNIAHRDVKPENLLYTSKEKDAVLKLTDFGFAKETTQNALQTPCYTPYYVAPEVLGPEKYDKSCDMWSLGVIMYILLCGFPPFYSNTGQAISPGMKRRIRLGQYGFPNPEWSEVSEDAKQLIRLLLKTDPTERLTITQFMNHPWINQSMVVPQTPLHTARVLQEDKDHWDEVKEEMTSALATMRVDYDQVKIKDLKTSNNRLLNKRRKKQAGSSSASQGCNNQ
# MAP kinase-activated protein kinase 2 (Homo sapiens), sequence (P49137 whole entry, looked up): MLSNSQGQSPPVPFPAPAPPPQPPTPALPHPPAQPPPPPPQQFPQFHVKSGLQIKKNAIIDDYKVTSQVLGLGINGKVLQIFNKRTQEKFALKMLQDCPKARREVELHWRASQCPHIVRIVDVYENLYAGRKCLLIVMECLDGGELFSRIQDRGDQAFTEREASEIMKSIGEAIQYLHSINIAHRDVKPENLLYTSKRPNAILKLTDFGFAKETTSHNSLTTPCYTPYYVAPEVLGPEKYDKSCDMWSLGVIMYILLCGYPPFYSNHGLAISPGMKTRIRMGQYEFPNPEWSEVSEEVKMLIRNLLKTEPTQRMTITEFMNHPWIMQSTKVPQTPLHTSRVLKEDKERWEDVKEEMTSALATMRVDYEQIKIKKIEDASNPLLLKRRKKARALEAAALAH
Structure (SMILES),inhibition [1] [%],inhibition [2] [%],inhibition [3] [%],inhibition [4] [%],inhibition [5] [%],inhibition [6] [%],inhibition [7] [%],inhibition [8] [%],inhibition [9] [%],inhibition [10] [%],inhibition [11] [%],inhibition [12] [%],inhibition [13] [%],inhibition [14] [%],inhibition [15] [%],inhibition [16] [%],inhibition [17] [%],inhibition [18] [%],inhibition [19] [%],inhibition [20] [%]
c1cc(-c2cnn3nc(N4CCOCC4)ccc23)nc(NC2CC2)n1,6.53,3.77,9.6,1.3,2.07,3.63,1.64,3.07,7.4,3.51,3.38,-0.25,-2.52,1.29,1.97,5.27,6.31,3.55,10.3,4.76
[O-][S+]1CCN(Cc2ccc(-c3ccc4ncnc(Nc5ccc(OCc6cccc(F)c6)c(Cl)c5)c4c3)o2)CC1,0.16,2.62,3.95,0.28,2.28,7.38,10.6,1.91,3.16,6.57,6.25,0.51,2.24,1.68,1.59,7.01,7.37,4.1,3.65,3.31
CCn1c(-c2nonc2N)nc2c(C#CC(C)(C)O)ncc(OC3CCNCC3)c21,5.73,4.43,8.15,1.96,6.84,2,4.29,2.65,7.53,4.3,5.68,0.06,3.29,1.3,3.78,3.98,4.41,20.8,74.1,21.2
O=C(O[C@H]1CN[C@H](C#Cc2cc3ncnc(Nc4ccc(Cc5ccccc5)cc4)c3s2)C1)N1CCOCC1,-1.9,1.04,-0.85,-0.04,-2.21,1.79,0.1,0.28,0.95,4.84,2.13,-0.4,2.31,0.76,-0.1,3.66,3.19,1.63,2.56,2.46
CN1CCC(n2cnc(-c3ccc(F)cc3)c2-c2ccnc(N)n2)CC1,2.5,-0.04,4.76,-0.06,0.61,0.82,-1.42,1.28,9.16,2.13,2.09,0.59,1.94,0.99,0.33,17.1,33.5,1.8,6.88,0.93
Cc1cccc(Nc2ncc(-c3ccccc3)o2)c1,7.1,4.42,6.85,1.87,4.2,4.59,6.26,3.02,6.44,5.26,3.39,-0.51,1.2,1.15,3.82,3.13,4.32,2.41,8.07,3.98
CCn1c(-c2nonc2N)nc2ccccc21,5.38,4.24,4.89,-0.37,1.93,6.35,4.95,0.53,1.9,4.46,7.32,-0.38,-3.76,0.79,1.12,3.15,1.52,2.03,3.52,3.42
COc1ccc(-c2oc3ncnc(N)c3c2-c2ccc(NC(=O)Nc3cc(C(F)(F)F)ccc3F)cc2)cc1,16.9,6.01,21.5,0.6,13.4,8.35,6.88,2.06,3.88,5.33,4.78,1.65,6.21,2.26,2.83,4.08,16.3,3.02,6.8,0.75
Nc1ncc(-c2cccc(S(N)(=O)=O)c2)c2scc(-c3ccc(F)c(Cl)c3)c12,0.53,3.74,2.95,1.75,1.03,5.24,2.44,3.46,7.7,5.41,3.2,0.41,0.61,1.76,1.12,6,15.7,3.57,5.62,-0.65
CCn1cc(-c2ccnc3[nH]ccc23)c(-c2cccc(NC(=O)Nc3ccc(OCc4ccccc4)cc3)c2)n1,-2.25,1.86,-0.28,0.6,-0.67,1.82,-1.06,-0.17,-0.76,1.61,1.12,-1.87,-0.63,-0.39,-0.71,0.57,1.13,0.74,3.68,1.29
Cc1ccc2c(-c3ccnc(Nc4ccccc4)n3)c(-c3ccc(F)cc3)nn2n1,4.16,3.9,4.15,-0.02,1.87,2.71,4.19,2.15,2.4,3.42,5.85,1.21,1.97,1.27,1.49,32.5,36,2.17,2.96,3.81
